Source: ChEMBL document CHEMBL1157539, “Thousands of chemical starting points for antimalarial lead identification” (Nature, 2010)

Tests used:
Assay type in all cases: functional
Plasmodium falciparum [1] = assay: GSK_TCMDC: Inhibition of Plasmodium falciparum 3D7 in whole red blood cells, using parasite LDH activity as an index of growth. Test compounds present at 2uM
Plasmodium falciparum [2] = assay: GSK_TCMDC: Inhibition of Plasmodium falciparum Dd2 in whole red blood cells, using parasite LDH activity as an index of growth. Test compounds present at 2uM
HepG2 = assay: GSK_TCMDC: Percent inhibition of human HepG2 cell line. Test compounds present at 10uM.

Row | SMILES | Inhibition (Plasmodium falciparum [1]) | Inhibition (Plasmodium falciparum [2]) | Inhibition (HepG2)
1 | Br.CC(CON1C(N)=NC(N)=NC1(C)C)c1ccc(Cl)cc1Cl (stereo not given) | 97% | 95% | 64%
2 | O=C(Nc1ccc(S(=O)(=O)N2CCCCC2)cc1)c1cc(-c2cc(Cl)ccc2O)n[nH]1 | 97% | 87% | 36%
3 | CCn1c(-c2nonc2N)nc2cnc(Oc3cccc(NC(=O)c4ccc(OCCCN5CCCCC5)cc4)c3)cc21 | 90% | 12% | 38%
4 | CNCCNC(=O)C1Cc2c([nH]c3c(C)cccc23)C(c2ccc(Cl)c(Cl)c2)N1 (stereo not given) | 100% | 60% | 13%
5 | Cn1cc(CN2CCCC(COC(c3ccccc3)c3ccccc3)C2)cn1 (stereo not given) | 99% | 99% | 24%
6 | CC(C)CNCc1ccc(OCc2cccc(COc3ccc(CNCC(C)C)cc3I)c2)c(I)c1.Cl | 98% | 84% | 23%
7 | CC(C)(NCc1ncc[nH]1)c1nc(-c2ccc(Cl)c(O)c2)c(-c2ccncc2)[nH]1.Cl | 95% | 97% | 42%
8 | O=C(O)C(F)(F)F.c1ccc(-n2ncc(CNCc3ccc(-c4cccc(-c5nc6ccccc6[nH]5)c4)cc3)n2)cc1 | 94% | 9% | 21%
9 | CCCCCC1c2[nH]c3ccccc3c2CCN1C(=O)OCc1ccccc1 (stereo not given) | 93% | 68% | 3%
10 | NC1CCN(Cc2ccc(-c3ccc(-c4nc5cc(F)ccc5[nH]4)cc3)cc2)C1.O=C(O)C(F)(F)F (stereo not given) | 98% | 99% | 41%
11 | O=C(Nc1ccc(-c2ccc(-c3nc4ccccc4[nH]3)s2)cc1)Nc1ccc(F)c(F)c1F | 99% | 97% | 57%
12 | COC(=O)c1cccc(CNCc2ccc(-c3cccc(-c4nc5ccccc5[nH]4)c3)cc2)c1.O=C(O)C(F)(F)F | 100% | 46% | 5%
13 | Nc1nc2c(ncn2OC[C@H]2COP(=O)([O-])CO2)c(=O)[nH]1.[Na+] | 92% | 32% | 1%
14 | CN1CCC(COc2ccc(CN3CCC(NC(=O)c4cccc(Cl)c4)CC3)cc2)CC1.O=C(O)C(F)(F)F | 94% | 13% | 16%
15 | CN(C)CCCn1c(N)c(-c2nc3ccccc3[nH]2)c2nc(C#N)c(C#N)nc21 | 100% | 100% | 100%
16 | CC(C)CCCC(C)(C)NC[C@@H](O)[C@H](Cc1ccccc1)NC(=O)c1cc(NC(C)C)cc(N2CCCCS2(=O)=O)c1F.O=CO | 98% | 99% | 11%
17 | COc1cc2nc(N3CCC(CNC(=O)c4ccc(-c5ccc(C(=O)N(C)C)cc5O)cc4)CC3)nc(N)c2cc1OC | 100% | 90% | 2%
18 | COc1ccc(CN(C)C(=O)CCNS(=O)(=O)c2ccc3c(c2)OCCCO3)cc1F | 96% | 94% | 9%
19 | COCCN1CCN(Cc2ccc(-c3ccc(-c4nc5cc(F)ccc5[nH]4)cc3)cc2)CC1.O=C(O)C(F)(F)F | 100% | 99% | 25%
20 | Cc1onc(-c2ccccc2)c1-c1nc(NCCC(c2ccccc2)c2ccccc2)no1 | 100% | 78% | 0%

Row | SMILES | Inhibition (Plasmodium falciparum [1]) | Inhibition (Plasmodium falciparum [2]) | Inhibition (HepG2)
21 | Cc1ccc(/C=C/C(=O)N2CCC(CCN3CCC(c4c[nH]c5ccccc45)CC3)CC2)cc1C | 94% | 5% | 50%
22 | Cl.N=C(NC1CC1)c1ccc2[nH]c(CCCCCc3nc4cc(C(=N)NC5CC5)ccc4[nH]3)nc2c1 | 89% | 72% | 0%
23 | CN(C)CCNCc1ccc(-c2ccc(-c3nc4cc(F)ccc4[nH]3)cc2)cc1.O=C(O)C(F)(F)F | 100% | 99% | 8%
24 | CN1CCN(CCCN(Cc2ccc(-c3ccc(CNC4CCCC4)cc3)cc2)C(=O)CCC2CCCC2)CC1.O=C(O)C(F)(F)F | 98% | 96% | 92%
25 | Cc1cccc2nc(-c3cccc(-c4cccc(NC(=O)CNC(=O)c5ccc(O)cc5)c4)c3)[nH]c12 | 94% | 49% | 9%
26 | Cc1ccc(CNC(=O)[C@H](CCCN)Nc2nc(Nc3ccccc3)ncc2C)cc1.O=C(O)C(F)(F)F | 97% | 0% | 0%
27 | Cc1cccc(-c2nc3[nH]c(=O)cc(NC(=O)C(C)C)n3n2)c1 | 96% | 93% | 0%
28 | Oc1ccc2ccccc2c1C=NNc1nc(=Nc2ccccc2)nc(N2CCOCC2)[nH]1 | 100% | 49% | 66%
29 | O=C(CCCCCNC(=O)c1ccc(O)c(-c2ccc(Cl)c(Cl)c2)c1)NC1CCCCCC1 | 92% | 3% | 0%
30 | Cc1c(CN2CCC(N3CCC(C(=O)NC4CC4)CC3)CC2)[nH]c2c(Cl)cccc12 | 92% | 3% | 22%
31 | Cc1cc(C2CCN(CCCCNC(=O)c3ccc(-c4ccc(C#N)cc4)cc3)CC2)c(C)cc1OCCO | 96% | 68% | 20%
32 | COC(=O)C(=O)c1c(-c2ccccc2)c(-c2ccc(OC)c(OC)c2)c2c3cc(OC)c(OC)cc3ccn12 | 97% | 89% | 2%
33 | CN1CCCc2ccc(NC(=O)Nc3ccc(Cl)c(Cl)c3)cc2C1 | 89% | 22% | 0%
34 | CCC[C@@H](/C=N/N(C)C(=O)OC(C)(C)C)NC(=O)[C@H](CC(C)C)NC(=O)c1cc2cccc(OC)c2o1 | 88% | 61% | 5%
35 | CCN(CC)CCN(Cc1ccc(-c2ccc(C(F)(F)F)cc2)cc1)C(=O)Cn1c(CCc2ccccc2F)nc(=O)c2ccccc21.O=C(O)C(O)C(O)C(=O)O | 95% | 54% | 39%
36 | COc1ccc(NC(=O)CCNc2ccnc(NCCc3ccc(F)cc3)n2)cc1.O=C(O)C(F)(F)F | 94% | 5% | 4%
37 | Clc1ncnc2ncn(Cc3cccc(Br)c3)c12 | 91% | 56% | 0%
38 | Br.CC(C)c1ccc(OCCCON2C(=N)N=C(N)NC2(C)C)cc1 | 93% | 97% | 69%
39 | CC(=O)NCC(=O)NC1=NC(=N)N(OCc2ccc3ccccc3c2)C(C)(C)N1 | 95% | 97% | 66%
40 | Oc1ccc(CCNc2nc(N/N=C/c3ccc(Cl)cc3)nc(N3CCNCC3)n2)cc1 | 100% | 68% | 14%

Row | SMILES | Inhibition (Plasmodium falciparum [1]) | Inhibition (Plasmodium falciparum [2]) | Inhibition (HepG2)
41 | Cn1cc(C(=O)Nc2cccc(-c3cccc(-c4nc5ccccc5[nH]4)c3)c2)n(C)c1=O | 99% | 60% | 0%
42 | O=C(Nc1ccc(Cl)c(Cl)c1)N1CCC(NCc2cccc([N+](=O)[O-])c2)CC1.O=C(O)C(F)(F)F | 97% | 12% | 8%
43 | COc1ccccc1Cn1ccnc1SCC(=O)Nc1cc(C(F)(F)F)ccc1Cl | 96% | 97% | 12%
44 | CN(C)C(CNC(=O)c1cc(-c2ccncc2)c(-c2ccc(NC(=O)Nc3cccc(F)c3)cc2)o1)c1ccccc1.O=C(O)C(F)(F)F (stereo not given) | 100% | 99% | 11%
45 | CCOC(=O)c1ccc(COc2ccc(C)nc2)cc1 | 100% | 0% | 14%
46 | CCCCCCN1CCCN(Cc2ccc(C(=O)Nc3ccc(CC)cc3)cc2)CC1.O=C(O)C(F)(F)F | 97% | 50% | 53%
47 | O=C(/C=C/c1ccc(Cl)c(Cl)c1)NCCCCCCN1CCN(C(=O)Nc2cccc(Cl)c2)CC1 | 85% | 2% | 33%
48 | Cc1ccc(C(=O)Nc2ccc(C)c(OC3CCN(Cc4ccco4)C3)c2)cc1.O=C(O)C(F)(F)F (stereo not given) | 90% | 49% | 10%
49 | CC(=O)N(C)C1CCN(Cc2ccc(-c3ccc(-c4nc5cc(F)ccc5[nH]4)s3)cc2)C1.O=C(O)C(F)(F)F (stereo not given) | 98% | 22% | 46%
50 | CN1CCCC(CN2CCN(Cc3cccc(-c4ccc(-c5nc6ccccc6[nH]5)cc4)c3)CC2)C1.O=C(O)C(F)(F)F (stereo not given) | 100% | 100% | 73%
51 | CC(C)(C)C(C)(C)Cc1ccc(O)c(CN2CCN(c3ccccc3)CC2)c1 | 99% | 98% | 6%
52 | Fc1cccc(COc2ccc(Nc3ncnc4ccc(C#C[C@H]5CCCN5)cc34)cc2Cl)c1 | 91% | 26% | 7%
53 | Cn1nc(-c2cccc(CN[C@@H]3CCc4ccc(O)cc43)c2)c2cnc(NCCCN3CCCC3)nc21 | 100% | 0% | 9%
54 | CC(Cc1ccc(C(=O)Nc2ccc(CC(C)NCCc3cccc(Cl)c3)cc2)cc1)NCCc1ccc(C(F)(F)F)cc1 (stereo not given) | 100% | 88% | 98%
55 | COc1cc(C)nc2ccc(NC(=O)Nc3ccc([N+](=O)[O-])cc3C)cc12 | 90% | 52% | 10%
56 | COc1ccc(CC(Cc2ccc(OC)cc2)NCC(O)c2cccc(Cl)c2)cc1 (stereo not given) | 100% | 98% | 11%
57 | Cc1cccc(Nc2nc(N[C@@H]3CCCNC3)nc3cc[nH]c(=O)c23)c1.O=C(O)C(F)(F)F | 99% | 98% | 55%
58 | COc1ccccc1C1CCN(C2CCC(NC(=O)c3cc(-c4ccc(Cl)cc4)cs3)CC2)CC1 (stereo not given) | 100% | 100% | 61%
59 | O=C(/C=C/c1ccc(Cl)cc1)NCCCCCN1CCC(c2c[nH]c3ccccc23)CC1 | 99% | 15% | 42%
60 | Fc1ccc(Nc2ccnc3cc(I)ccc23)c(Cl)c1 | 95% | 24% | 35%
